Pf growth 96h: P. falciparum growth inhibition at 96 hours | 320,000 compounds, 6.9% hits | AID 504834 | Potency, µM (doses to about 28.7 µM), for inactives: at the top dose activity change, negative = inhibition, most hits filed as inhibitors | P. falciparum luciferase reporter growth, 96 h; also: potency is read from the fitted curve at half-maximal effect; % is scaled to controls: 0 for no effect and ±100 for the full control effect
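Readout is luminescence from an integrated firefly luciferase in P. falciparum. Red cells, 2% hematocrit and 0.05% parasitemia final, were cultured with compound through two parasite generations (96 hours) at 37 C, 5% CO2.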
Giardia FBPA inh: inhibitors of Giardia lamblia fructose-1,6-bisphosphate aldolase; A8B2U2; purified Giardia FBPA; Potency, µM (top dose mostly 59.6 µM), for inactives: top-dose activity, negative = inhibition, most hits filed as inhibitors; 290,000 compounds, 0.71% hits; AID 2451; also: potency is read from the fitted curve at half-maximal effect; % is scaled to controls: 0 for no effect and ±100 for the full control effect; nearly all actives have a fitted effect of over 55% in size
Target sequence (A8B2U2 whole entry, looked up): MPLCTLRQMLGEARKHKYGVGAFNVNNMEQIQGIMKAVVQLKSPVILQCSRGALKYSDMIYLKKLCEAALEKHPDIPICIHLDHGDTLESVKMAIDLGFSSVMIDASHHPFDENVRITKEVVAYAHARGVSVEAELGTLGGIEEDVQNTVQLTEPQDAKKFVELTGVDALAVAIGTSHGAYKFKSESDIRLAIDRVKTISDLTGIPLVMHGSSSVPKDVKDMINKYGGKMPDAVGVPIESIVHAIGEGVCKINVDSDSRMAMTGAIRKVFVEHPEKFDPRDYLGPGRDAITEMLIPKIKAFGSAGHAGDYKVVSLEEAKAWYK
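40 nM FBPA preincubated 10 min at RT with compound (up to 57.5 uM final), then substrate plus GAPDH/TPI/NAD/arsenate coupling and diaphorase/resazurin added. Fluorescence read after 20 min at RT, 525/598 nm.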
CHX counter: affects cycloheximide protein synthesis inhibition readout, counter-screen; cell reporter, cycloheximide protein synthesis inhibition counterscreen; max response, %; AID 2314; 300,000 compounds, 12% hits; in the data active = max response mostly above about 13%, no sharp cut-off; inactive = mostly below about 14%; also: read at 38.3 µM for the half of the compounds with a filed dose; 0% is about no effect
Pf growth 48h: inhibits P. falciparum growth in the first generation, 48 h | 310,000 compounds, 5.9% hits | P. falciparum luciferase growth in erythrocytes, 48 h | Potency, µM (doses to about 28.7 µM), inactives show at the highest dose activity change, negative = inhibition, usual class: inhibitors; also: potency is read from the fitted curve at half-maximal effect; % is scaled to controls: 0 for no effect and ±100 for the full control effect
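In quantitative HTS format, infected erythrocytes bearing luciferase-reporter parasites were treated for a single generation at 37 C. Luminescence after adding detection reagent served as the growth measure.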
Shiga toxin inh: blocks Shiga toxin action in Vero cells | Vero cells, Shiga toxin protein synthesis inhibition reporter | inhibition, % at 38.7 µM | 290,000 compounds, 9.2% hits | AID 2315; in the data active = inhibition mostly above about 28%, no sharp cut-off; inactive = mostly below about 43%; also: 0% is about no effect
NS1 function inh: blocks influenza NS1 protein function | Potency, µM (top dose mostly 46.1 µM), without a hit: at the top dose activity, positive = more growth | 270,000 compounds, 0.4% hits; calls by dose curve; also: potency is read from the fitted curve at half-maximal effect; actives are rising curves; nearly all actives have a fitted effect of over 50% in size
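Recovery from NS1-induced slow growth read by OD600 in budding yeast switched to galactose assay medium (pH 6.0, -URA) at 1:100 dilution. Compound 23 nl per well; the matching strain lacking NS1 serves as control.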
Numbers without * were called inactive; i = inactive; u = inconclusive; x = not tested or not shown; [ ] = dose if it differs, or a comment. Rows were chosen to be rich in hits. Some 21% of all compounds tested hit in one or more screens of this group. Unless noted, calls follow the shape of the dose curve; as a rule, active = well fitted curve in the direction sought with a large enough effect; inconclusive = small, poorly fitted or top-dose-only effect, or another doubt; inactive = no such curve, though single readings can be large; an effect the other way counts as inactive or inconclusive.

SMILES | Pf growth 96h | Giardia FBPA inh | CHX counter | Pf growth 48h | Shiga toxin inh | NS1 function inh
O=C(Cn1cnc2c(cnn2-c2ccc(F)cc2)c1=O)OCc1ccccc1 | -19% | 2% | 3 | x | -9 | 3%
S=c1[nH]c2ccccc2s1 | x | -1% | 15 | x | -4 | x
O=C(O)c1cc(=O)[nH]c(=S)[nH]1 | x | x | x | x | x | 0%
C=C1C[C@H]2[C@@H]3C=C(C)C4=CC(=O)CC[C@]4(C)[C@H]3CC[C@]2(C)[C@@]1(OC(C)=O)C(C)=O | u | 0% | -10 | 9.3µM* | 13 | x
c1ccc(Cn2c(NCc3ccncc3)nc3ccccc32)cc1 | 384% | -1% | 26* | 58% | 52* | 6%
O=C(c1ccc(Br)o1)N1CCN(Cc2ccccc2Cl)CC1 | u | 3% | 6 | 12µM* | x | -39%
CCOC(=O)[C@@H]1[C@H]2COc3ccccc3[C@@H]2N2C(=O)N(c3ccccc3)C(=O)[C@]12C | 23% | -5% | -2 | -11% | -3 | 4%
O=C(Nc1cccc(NC(=S)NC(=O)c2cccs2)c1)c1ccccc1 | 38% | -30% | -2 | 28% | 17 | 21%
Cc1ccccc1NC(=O)CC1SC(=O)N(c2ccccc2)C1=O (stereo unspecified) | x | -11% | 47* | 57% | 64* | u
O=S(=O)(Nc1cccc(F)c1)c1cccc2nsnc12 | 7% | 11% | -3 | 3% | 2 | -7%
Oc1cccc(/C=C/c2ccc3cccc(O)c3n2)c1 | -25% | u | 37* | -31%[0.00184 µM] | 128* | -74%
O=P(CCCCCCCCCP(=O)(c1ccccc1)c1ccccc1)(c1ccccc1)c1ccccc1 | x | 8% | 3 | 1.3µM* | -26 | -83%
Cc1ccc(OCCOc2cccc(C=C3C(=O)NC(=O)NC3=O)c2)cc1 | 6% | 9% | 62* | 339% | 93* | -48%
CCCSc1nc2sc3c(c2c(=O)[nH]1)CCN(Cc1ccccc1)C3 | 4.1µM* | -9% | 12 | u | 18 | 4%
COc1cc(/C=C2\CCc3ccccc3C2=O)cc(OC)c1OC | 35% | -2% | 18* | -27% | 32* | -14%
O=C(Nc1ccc(S(=O)(=O)Nc2ccccc2)cc1)C1COc2ccccc2O1 (stereo unspecified) | 0.47µM* | -1% | 2 | u | 12 | -11%
Cc1nc2ccc([N+](=O)[O-])cc2[nH]1 | 18% | -1% | 9 | -4% | -2 | x
CCc1ccc(-n2cc(-c3ccc(F)cc3)[n+]3c2SCCC3)cc1 | u | 0% | -2 | 1.5µM* | -14 | 1%
COc1ccc2[nH]c(=O)c(C(=O)O)cc2c1 | 0% | -8% | -9 | -7% | -6 | x
CCN(C(=O)COC(=O)c1n[nH]c2ccccc12)c1ccccc1 | -23% | x | x | u | x | x
O=C(CSC1=Nc2ccccc2C2CC=NN12)Nc1ccc2c(c1)OCO2 (stereo unspecified) | 3% | -28% | 16* | 0% | 10 | x
CCCN1CCN(S(=O)(=O)c2ccc3c(c2)CCC(=O)N3)CC1 | -12% | x | x | 6% | x | x
Cc1c(O)ccc2c(O)c(NC(=O)c3ccc4c(c3)CCC(C)(C)O4)c(=O)oc12 | 20% | u | 1 | u | -6 | -4%
CCOC(=O)CNC(=O)CSc1ccc(-c2nc3ccccc3[nH]2)cn1 | 35% | -2% | 3 | 28% | 5 | -2%
Cc1ccc(NC(=O)CN(C)S(=O)(=O)c2cccc3cccnc23)cc1F | u | x | 5 | u | -5 | -17%
SMILES | Pf growth 96h | Giardia FBPA inh | CHX counter | Pf growth 48h | Shiga toxin inh | NS1 function inh
c1cc(CN2CCCCC2)cc(OCCCNc2nc3ccccc3s2)c1 | 4.8µM* | -3% | x | 13µM* | x | -23%
COc1ccc(S(=O)(=O)N2CCN(C(=O)COc3ccc4c(C)cc(=O)oc4c3)CC2)cc1 | 4.7µM* | -1% | -5 | u | -19 | 3%
Cc1cc(SCC(=O)Nc2ccccc2)n2ncc(-c3ccccc3)c2n1 | u | 3% | -1 | u | 8 | -2%
CCc1nnc(NC(=O)c2ccc3c(c2)C(=O)N(C(C)(C)C)C3=O)s1 | 47% | 4% | 17* | 34% | 38 | 9%
c1ccc2nc(C3=NCCN3)ccc2c1 | x | -2% | x | x | x | 3%
CCCCC#CC1C=CC(OC(C)=O)C(COC(C)=O)O1 (stereo unspecified) | x | 0%[12.9 µM] | x | x | x | x
C=CCn1c(C)csc1=Nc1ccc(C(C)=O)cc1 | 192% | -4% | 34* | 84% | 111* | 1%
N/C(=N\OC(=O)c1ccc([N+](=O)[O-])cc1)c1ccc(Br)cc1 | 6% | 14% | 1 | 23% | x | 5%
COC(=O)CSc1nnc(-c2ccco2)n1Cc1ccco1 | -21% | -7% | 9 | 5% | -24 | -15%
N#Cc1ccc(CN2CCCC3(CCN(S(=O)(=O)c4ccccc4)CC3)C2)cc1 | x | -4% | x | x | x | x
Cc1[nH]c2ccccc2c1/C=N/NC(=O)CNC(=O)COc1ccccc1 | -4% | -17% | -6 | -10% | 1 | x
N#Cc1nc(-c2cccs2)oc1NCc1ccccc1 | 3% | -2% | 24* | u | 29 | -45%
Cc1cc(CNC(=O)c2ccc3oc(C(C)C)nc3c2)nn1C | 2% | 5% | -1 | 23% | 7 | -9%
Cc1ccc(S(=O)(=O)N2CCN(C(=O)C3CCN(C(=O)c4ccccc4C)CC3)CC2)cc1C | u | 7% | -2 | u | -17 | x
COC(=O)C1CCN(C(=O)c2ccc3nccnc3c2)CC1 | u | x | 5 | 18% | -6 | -1%
O=C(CCC(=O)Nc1cccc(Cl)c1)N/N=C/c1cc([N+](=O)[O-])ccc1O | 60% | 24% | 1 | u | 17 | x
O=C(Nc1ccc(Cl)cc1)Nc1nc(-c2ccccc2O)cs1 | u | -12% | 17 | 1.7µM* | 20* | 8%
O=C(C1CCCCC1)N1CCCc2ccccc21 | 17% | 5% | 22* | x | 31 | -6%
CCN(C(=O)/C=C/c1ccccc1)C1CCCCC1 | 13µM* | 1% | 6.9* | 84% | 36 | 1%
Cn1cccc1C(=O)N1CCC[C@@]2(CCN(c3cccc(-c4ccccc4)c3)C2)C1 | x | -7% | x | x | x | x
CS(=O)(=O)Nc1cccc(-c2nc(NCCN3CCOCC3)c3ccccc3n2)c1 | x | -7% | x | x | x | x
CC1(C(=O)N2CCN(c3ccccc3)CC2)CC1(Cl)Cl (stereo unspecified) | u | 9% | -2 | 3% | -25 | 1%
Cc1cc(NC(=O)c2cc(-c3cccs3)on2)no1 | 6% | 2% | 29* | 23% | 114* | -16%
Cc1cccc(N2CCN(S(=O)(=O)c3c(C)[nH]c(C)c3C(=O)N3CCCCC3)CC2)c1C | u | -5% | -4 | 9.3µM* | 2 | 10%
CCc1ccc(-c2cc(N)n(-c3ccccc3)n2)cc1 | 425% | -10% | 33* | 388% | 154* | x
COC(=O)C1=C(C)N=c2s/c(=C/c3cccs3)c(=O)n2C1c1ccc(F)cc1 (stereo unspecified) | u | 1% | -1 | u | -5 | -3%
